Results on 3 molecules are retold here after PubChem BioAssay (EPA / NIEHS).

Active and inactive are the calls of the source. How the source made its calls: active means hit-call score of the fitted dose curve at least 0.9, where 1 is the maximum; inactive means score below 0.9.

The first experiment in a line: CEETOX_H295R_11DCORT: CeeTox H295R High-throughput Steroidogenesis Assay for 11-Deoxycortisol (11DCORT) (AID 2283432).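 On AC50: human adrenal H295R cells prestimulated with 10 µM forskolin for 48 h; 11-deoxycortisol secreted into the medium measured by LC-MS/MS.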 As to conditions: actives raise or lower the signal. Summed up:
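Adrenal carcinoma line H295R, run per OECD 456 with minor changes, was forskolin-stimulated (10 uM, 48 h) before a 48 h chemical exposure at 0.1% DMSO. Secreted 11-deoxycortisol was quantified by HPLC-MS/MS.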
On to `O=C(O)c1ccc([N+](=O)[O-])cc1`, for which the outcome was inactive.
For `C=CCOc1nc(OCC=C)nc(OCC=C)n1`, the AC50 (as a rule, the concentration at which the activity in the assay is half-maximal) is 25.9 µM (active).
For `O=c1cc(-c2ccccc2)oc2cc(O)cc(O)c12`, the call was inactive.

A short description of the next experiment: CEETOX_H295R_OHPROG: CeeTox H295R High-throughput Steroidogenesis Assay for OH-Progesterone (OHPROG) (AID 2283435).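 On AC50: human adrenal H295R cells primed 48 h with 10 µM forskolin; 17alpha-hydroxyprogesterone secreted into medium measured by HPLC-MS/MS.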 As to conditions: actives raise or lower the signal. Summed up:
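HPLC-MS/MS quantification of 17alpha-hydroxyprogesterone secreted by H295R cells after 48 h chemical exposure, following 48 h 10 uM forskolin prestimulation. Gain or loss of signal fitted relative to DMSO. Viability checked by MTT in the same wells.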
Turning to `O=C(O)c1ccc([N+](=O)[O-])cc1`, the molecule was classed as inactive.
The same measure, in the same setting: under `C=CCOc1nc(OCC=C)nc(OCC=C)n1` stands “inactive”.
Take `O=c1cc(-c2ccccc2)oc2cc(O)cc(O)c12`: the AC50 is 16.6 µM (active).

The next experiment is described as follows: CEETOX_H295R_CORTIC: CeeTox H295R High-throughput Steroidogenesis Assay for Corticosterone (CORTIC) (AID 2283437).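 Further: corticosterone secreted into medium quantified by mass spectrometry.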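 On AC50: human H295R adrenal cells prestimulated with forskolin before chemical exposure.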 As to conditions: actives raise or lower the signal. An outline of the steps:
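48 h forskolin (10 uM) prestim, then 48 h chemical exposure, final DMSO 0.1%. Readout: corticosterone in medium by LC-MS/MS after MTBE extraction. Gain/loss fit vs DMSO; MTT viability in same wells.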
For `O=C(O)c1ccc([N+](=O)[O-])cc1`, the outcome was inactive.
`C=CCOc1nc(OCC=C)nc(OCC=C)n1`: the AC50 was 31.7 µM (active).
Still for that read-out and setting: under `O=c1cc(-c2ccccc2)oc2cc(O)cc(O)c12` stands 5.66 µM (active).
